# Screening data deposited in PubChem by SRMLSC.
# Compounds with a hit are over-represented: about 6.3% of the library has one in this group of screens.
# PMK inhibit = S. pneumoniae PMK inhibition. purified PMK, PK/LDH-coupled NADH absorbance 340 nm. inhibition, % at 10 µM. hit rate 0.49% among 65,000;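 active = top-ranked compounds by inhibition in the single 10 µM screen, taking a fixed number of the strongest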;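 also: 0% = full reaction with DMSO carrier and 100% = background rate without enzyme reaction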
# Abs 340nm = compounds absorbing at 340 nm. compound absorbance at 340 nm, fold over control. 65,000 tested, under 10 active. fold change at 10 µM;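 active = at 10 µM dose, initial 340 nm absorbance at least 2 fold that of control wells; inactive = change under 2 fold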;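 also: initial absorbance extrapolated from kinetic A340 decline of NADH oxidation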
# NADH coupling = inhibitors of enzymes used to reach an NAD/NADH endpoint; coupled PK/LDH NADH assays, four targets; IC50, µM (series often up to 10 µM), for the others: at the top dose inhibition; hit rate 0.02% among 65,000;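 active = single-dose screening hits from any of four coupled enzyme assays that gave an IC50 when retested across doses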;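 also: the DPM-DC format reads NADH fluorescence rather than 340 nm absorbance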
# Autofluor 339 = intrinsic fluorescence of library compounds, ex339/em460 – biochemical, MLSMR library, data from DPM-DC assay, artefact control, profiling panel; compound autofluorescence, ex339/em460 nm, NADH buffer; active compounds read high; 1 = no-compound wells, NADH background; fluorescence fold increase at 10 µM; hit rate 5.5% among 65,000;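 active = at 10 µM, mean starting fluorescence two-fold or more over control wells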;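 also: signal is the first read of a kinetic run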
# Spn DPM-DC inh = inhibitors of Streptococcus pneumoniae diphosphomevalonate decarboxylase. purified DPM-DC, PK/LDH coupled NADH fluorescence. calls only at 10 µM. hit rate 0.49% among 65,000. AID 556;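 active = the 320 compounds with the highest percent inhibition in the single-dose primary screen, excluding strongly autofluorescent ones, cut at about 32% in these data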;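 also: kinetic rate of NADH fluorescence loss reporting ADP formed by the decarboxylase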
# Spn MK inh = blocks S. pneumoniae mevalonate kinase | inhibition, % at 10 µM | hit rate 0.48% among 65,000 | purified MK, PK/LDH-coupled NADH absorbance 340 nm;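 active = ranked among the strongest by inhibition in the single 10 µM screen, a fixed top-ranked set picked for dose follow-up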
# An asterisk follows results filed as active; i = inactive; · = not tested or not shown; + = active, no number.
SMILES,PMK inhibit,Abs 340nm,NADH coupling,Autofluor 339,Spn DPM-DC inh,Spn MK inh
O=C(C(c1ccccc1)c1ccccc1)N1CCN(Cc2ccccn2)CC1,2.0,1.06,6.0%,1.04,i,52.0*
COc1ccc(-c2nc3oc4cc(OC)ccc4c(=O)c3c(=O)n2Cc2ccco2)cc1,4.0,1.08,3.0%,3.85*,·,2.0
Cc1ccc(C)n1-c1ncn[nH]1,15.0,0.99,6.0%,1.02,i,2.0
Nc1c(S(=O)(=O)c2ccccc2)c2nc3ccccc3nc2n1Cc1ccco1,7.0,1.09,8.0%,2.24*,·,8.0
C=CCSc1nc(N)c2c(C)c(C)sc2n1,13.0,0.99,2.0%,1.06,i,5.0
Nc1c(C(=O)CCC(=O)O)oc2ccc(Cl)cc12,12.0,1.12,8.0%,1.64,i,0.0
O=C(c1cc2nc(-c3ccc(F)cc3)cc(C(F)(F)F)n2n1)N1CCCC1,9.0,1.05,17.0%,1.47,+,6.0
COc1cc(CNc2ccc3c(c2)CCC3)cc(OC)c1O,0.0,1.06,15.0%,1.13,i,44.0*
Cc1ccc(C2c3c(oc4cc(C)c(C)cc4c3=O)C(=O)N2CCCN2CCOCC2)cc1 (configuration not stated),8.0,1.11,3.0%,1.12,i,0.0
COC(=O)c1[nH]c2cccc(OC)c2c1NC(=O)CN1CC2(C)CC1CC(C)(C)C2 (configuration not stated),4.0,1.03,6.0%,2.01*,i,1.0
COc1cc2cc(CN(CCCO)S(=O)(=O)c3ccccc3Cl)c(=O)[nH]c2cc1OC,25.0*,1.06,17.0%,3.46*,·,8.0
COc1ccc(CC(=O)N2CCOCC2)cc1OC,0.0,0.99,3.0%,1.04,i,7.0
C[C@]12CC[C@@H]3c4ccc(OS(=O)(=O)O)cc4CC[C@H]3[C@@H]1CCC2=O,+,1,8.0%,1.05,i,6.0
C=CCOc1nc(N(C)C)nc(N(C)C)n1,0.0,0.99,2.0%,1.05,i,5.0
CC(=O)Nc1cc(NC(C)=O)cc(C(=O)OCC(=O)N2CC(C)OC(C)C2)c1 (configuration not stated),13.0,0.98,2.0%,1,i,1.0
Cc1csc(OCc2ccc(C#N)cc2)n1,22.0,1,5.0%,0.95,i,4.0
O=C(O)C1CC=CCC1C(=O)Nc1cccc(C(=O)N2CCCCC2)c1 (configuration not stated),0.0,0.98,2.0%,1,i,8.0
COc1ccc2[nH]c(C)c(CN3CCCC(C)C3)c(=O)c2c1 (configuration not stated),2.0,0.98,5.0%,2.09*,i,4.0
CCOCCCn1c(=N)c(C(N)=S)cc2c(=O)n3cccc(C)c3nc21,1.0,1.16,9.0%,1.92,i,4.0
COCCCNC(=O)CN(C1CCCCC1)S(=O)(=O)c1ccc(C)cc1,30.0*,1.02,11.0%,1.09,i,2.0
Cc1c(/C=N/n2cnnc2)c2ccccc2n1CCOc1ccc(Cl)cc1,0.0,1.13,4.0%,1.03,i,10.0
O=C(c1cc(-c2ccccc2)nc2ccccc12)N1CCOCC1,6.0,1.04,3.0%,1.12,i,2.0
COC(=O)c1ccccc1NC(=O)c1ccc2c(c1)C(=O)N(Cc1ccco1)C2=O,11.0,1.07,19.0%,3.06*,+,4.0
Cn1c(C(=O)NCCCN2CCCC2=O)cc2c(=O)n(C)c3ccccc3c21,5.0,1.04,16.0%,1.5,i,12.0
COCC(=O)N(Cc1cc2ccc(C)cc2[nH]c1=O)c1ccc(OC)cc1,4.0,1.02,3.0%,1.25,i,5.0
SMILES,PMK inhibit,Abs 340nm,NADH coupling,Autofluor 339,Spn DPM-DC inh,Spn MK inh
COc1cccc(-c2cc(C(=O)Nc3cc(C)n(Cc4ccc(Cl)cc4)n3)no2)c1,8.0,0.99,2.0%,1.05,i,1.0
COc1ccc(NC(=O)CN(c2cc(C)cc(C)c2)S(=O)(=O)c2c(C)noc2C)cc1OC,13.0,0.97,5.0%,1,i,7.0
Cc1cc2oc(=O)cc(Cn3ccnc3)c2cc1C,9.0,1.04,5.0%,1.62,i,7.0
O=c1oc2ccccc2cc1-c1nnc(-c2cccc(Br)c2)o1,0.0,1.11,2.0%,3.86*,·,4.0
CCNc1nc(NC(C)C)nc(Nn2cnnc2)n1,3.0,1.03,1.0%,1.09,i,0.0
COC(=O)c1ccc(COc2ccc3c(C)c(C)c(=O)oc3c2C)o1,0.0,1.08,2.0%,2*,i,4.0
Cc1cc(C)n2nc(NCc3ccccc3)nc2n1,7.0,1.08,6.0%,3.61*,·,4.0
CCOC(=O)c1[nH]c2cc(OC)c(OC)cc2c1NC(=O)C(C)N1CCN(Cc2ccccc2)CC1 (configuration not stated),13.0,1.02,4.0%,2.49*,·,2.0
CCCC(=O)N1CCN(S(=O)(=O)c2cc(Cl)ccc2OC)CC1,3.0,0.97,3.0%,5.14*,·,3.0
NC(=O)c1nn(-c2ccccc2)nc1NC(=O)CN1CCCCC1,5.0,1.03,2.0%,1.35,i,0.0
Cc1nn(-c2ccccc2)c2nc(-c3ccco3)cc(C(=O)O)c12,10.0,1.22,8.0%,2*,·,6.0
COCC(C)n1c(COc2ccccc2F)nnc1SCc1c(C)noc1C (configuration not stated),29.0*,1,11.0%,1,i,3.0
Cc1nc2ccc3nc(NC(=O)c4ccc5c(c4)OCCO5)sc3c2s1,18.0,1.04,7.0%,3.47*,i,3.0
CC(C)C(=O)Nc1cc2c(cc1C(=O)c1ccccc1)OCCO2,3.0,0.99,4.0%,1.14,i,8.0
CCC(OC(=O)CCc1nc2ccccc2[nH]c1=O)C(=O)c1ccccc1 (configuration not stated),13.0,1.1,6.0%,1.5,i,0.0
Cc1ccc(CNC(=O)c2ccccc2NS(C)(=O)=O)cc1,7.0,1.03,10.0%,3.96*,·,13.0
CC(NC(=O)OC(C)(C)C)C(=O)Oc1ccc2ccc(=O)oc2c1 (configuration not stated),0.0,1.03,3.0%,2.3*,·,6.0
CCOC(=O)CC1(C)NC(=O)c2c(C)sc(C(=O)OCC)c2N1 (configuration not stated),9.0,1.06,9.0%,3.87*,·,8.0
CCOc1ccc2[nH]c(=O)c(C(c3nnnn3C3CCCCC3)N3CCN(C)CC3)cc2c1 (configuration not stated),18.0,1.03,12.0%,4.44*,·,6.0
CCCn1cnc2c(c1=O)c1nc3ccccc3nc1n2Cc1ccccc1OC,13.0,1.04,3.0%,1.12,i,4.0
c1ccc2c(c1)nc(N1CCOCC1)c1c3ccccc3[nH]c21,9.0,1.08,8.0%,3.6*,·,7.0
COCCn1c(=N)c(C(=O)NCCc2ccccc2)cc2c(=O)n3cccc(C)c3nc21,0.0,1.09,1.0%,2.5*,·,2.0
